The values below come from PubChem BioAssay (NCATS).

Results filed as inconclusive are left out. Unmarked numbers belong to inactive results. The source made the active and inactive calls. The call rests on the fitted dose curve; in most records, active means well fitted inhibition curve with a large enough effect; inconclusive means small, poorly fitted or top-dose-only effect; inactive means flat fitted curve, though single readings scatter. Positions of bridges follow the written chain, without caps; N, C: chain ends. Non-standard residues stand in square brackets, D forms with d. Residues, ends and D or L forms follow the SMILES beside them. ξ: configuration not given here. *: point of attachment. Octanoyl(6-Me) = CCC(C)CCCCC(=O)*; ξThr(3R) = C[C@@H](O)C(N)C(=O)O; dDab = NCC[C@@H](N)C(=O)O; Dab = NCC[C@H](N)C(=O)O; Nva = CCC[C@H](N)C(=O)O; Cbz = O=C(OCc1ccccc1)*

One assay has as its system CRL-7250. The assay can be described thus: Cytotoxic Profiling of Annotated Libraries Using Quantitative High-Throughput Screening (AID 1296008). Particulars: Five cell lines viability, CellTiter-Glo ATP luminescence, 48-72 h; max response: stronger effect = lower value. Summed up: (§1)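 Compounds were pin-transferred onto cells and incubated 48 or 72 hr at 37 degree Celsius, 95% humidity. CellTiter-Glo was added, plates sat 10 min at room temperature, then ATP-coupled luminescence was imaged as the viability read-out.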

Another assay relates to HEK293. Described as above. Particulars: Five cell lines viability, CellTiter-Glo ATP luminescence, 48-72 h; max response: stronger effect = lower value. Summed up:
as §1
On the technique in general: ATP-based viability assays read luminescence as a measure of living cells.

The subject of the next assay is HaCat. The assay is described as above. Conditions: Five cell lines viability, CellTiter-Glo ATP luminescence, 48-72 h; max response: stronger effect = lower value. The essentials:
as §1

In a further assay the test system is KB-3-1. The assay is described as above. Conditions: Five cell lines viability, CellTiter-Glo ATP luminescence, 48-72 h; max response: stronger effect = lower value. Summed up:
as §1

The test system of assay [1] is NIH3T3. Described as above. Particulars: Five cell lines viability, CellTiter-Glo ATP luminescence, 48-72 h; max response: stronger effect = lower value. Summed up: as §1
Another assay deals with MCC-13. Kind of assay: qHTS assay to identify novel small-molecules to repurpose for Merkel cell carcinoma treatment (AID 1296009). Conditions: MCC and control cell lines, CellTiter-Glo viability, 72 h; series mostly up to 46 µM. Summed up: (§2)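 Viability readout: ATP luminescence (CellTiter-Glo) after 72 hr drug exposure at 37 degree celsius. Dose-response format was 8 points for NPC and 11 points for MIPE; data normalized to in-plate controls.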
Background: In qHTS, concentration-response curves come from the screen itself.

The next assay has as its system MCC-26. Described as above. Conditions: MCC and control cell lines, CellTiter-Glo viability, 72 h; series mostly up to 46 µM. Summed up:
as §2

The next assay concerns MKL-1. Described as above. Conditions: MCC and control cell lines, CellTiter-Glo viability, 72 h; series mostly up to 46 µM. The essentials:
as §2

A further assay concerns MKL-2. Described as above. Conditions: MCC and control cell lines, CellTiter-Glo viability, 72 h; series mostly up to 46 µM. Summed up:
as §2

In the next assay the test system is UISO. Described as above. Particulars: MCC and control cell lines, CellTiter-Glo viability, 72 h; series mostly up to 46 µM. Summed up:
as §2

The next assay has as its system WaGa. Described as above. Particulars: MCC and control cell lines, CellTiter-Glo viability, 72 h; series mostly up to 46 µM. The essentials: as §2
Assay [2] relates to NIH3T3. Described as above. Particulars: MCC and control cell lines, CellTiter-Glo viability, 72 h; at 44.8 µM (top of the series) unless noted. Summed up:
as §2

For another assay, the system named is HEK293T. Described as above. Particulars: MCC and control cell lines, CellTiter-Glo viability, 72 h; series mostly up to 44.8 µM. The essentials: as §2
Further: nearly all actives have a fitted effect of over 60% in size.
On the % scale 0 is the no-effect control and ±100 the full control effect; potency means the concentration at half of the fitted maximal effect.

For the compound `CCC[C@@H](C=O)NC(=O)[C@H](CC(C)C)NC(=O)[C@H](CC(C)C)NC(=O)OCc1ccccc1` (Cbz-Leu-Leu-[Nva]-aldehyde), the Potency with CRL-7250 was 4.18 µM (active); in the assay with HEK293, 3.72 µM (active); with HaCat, 9.35 µM (active); in the assay on KB-3-1, 2.96 µM (active); with NIH3T3 [1] it was 14.8 µM (active); with MCC-13 it was 3.32 µM (active). Also, the Potency in the assay on MCC-26 was 3.32 µM (active); in the assay on MKL-1, 1.32 µM (active); with MKL-2, 0.833 µM (active); in the assay on UISO, 2.64 µM (active); in the assay with WaGa, 0.833 µM (active).
`CC[C@H](CC[C@@H](C)[C@H]1CC[C@H]2[C@@H]3CC=C4C[C@@H](O)CC[C@]4(C)[C@@H]3CC[C@]12C)C(C)C`: the max response in the assay with CRL-7250 was -0.624%; in the assay on HEK293, -8.75%; in the assay with HaCat it was 4.34%; with KB-3-1, -7.92%; with NIH3T3 [1] it was 4.37%. Further, the Potency result with MCC-13, with MCC-26, in the assay with MKL-1, in the assay with MKL-2, in the assay on UISO and with WaGa was “inactive” throughout.
In the case of `C=CC1=C(C(=O)O)N2C(=O)[C@@H](NC(=O)C(=NO)c3csc(N)n3)[C@H]2SC1`, the outcome in the assay with CRL-7250, in the assay on NIH3T3 [1] and with NIH3T3 [2] was inactive. In addition, the values for the max response with HEK293, with HaCat and in the assay on KB-3-1 were 0.682%, 4.35% and 4.36%, respectively. Also, the Potency result in the assay on MCC-13, in the assay on MCC-26, in the assay with MKL-1, with MKL-2, with UISO and in the assay on WaGa was “inactive” each time.
As to `CC(C)N(CC[C@H](c1ccccc1)c1cc(CO)ccc1O)C(C)C`, the call with CRL-7250, with KB-3-1, in the assay with NIH3T3 [1] and with NIH3T3 [2] was inactive. Besides, the max response in the assay on HEK293 is 0.962%; with HaCat, -1.81%. Besides, the Potency entry in the assay on MCC-13, with MCC-26, in the assay with MKL-1, in the assay on MKL-2, in the assay with UISO and in the assay on WaGa was “inactive” in each case.
With `CON=C(C(=O)N[C@@H]1C(=O)N2C(C(=O)O)=C(CSC(=O)c3ccco3)CS[C@H]12)c1csc(N)n1`, the max response with CRL-7250 was 4.77%; in the assay on HaCat, 1.07%; in the assay with NIH3T3 [1], -6.35%. Further, the compound was classed as inactive with HEK293 and in the assay with KB-3-1. Further, the Potency result in the assay with HEK293T, in the assay on MCC-13, with MCC-26, in the assay with MKL-1, in the assay with MKL-2 and in the assay on WaGa was “inactive” in each case.
On to `COc1ccc(Nc2nccc(NCCO)n2)cc1`, for which the max response in the assay on CRL-7250 is 1.05%; with HEK293, -0.619%; in the assay with HaCat, 0.234%; in the assay on KB-3-1 it was -27.2%; in the assay with NIH3T3 [1], 1.01%. Besides, the Potency result in the assay with MCC-13, with MCC-26, with MKL-1, with MKL-2, in the assay on UISO and in the assay on WaGa was “inactive” in each case.
As to `CN(C)CC[C@H](c1ccc(Cl)cc1)c1ccccn1`, the result in the assay on CRL-7250 was inactive. Besides, the max response in the assay on HEK293 is -15.3%; in the assay on HaCat, -31.9%; in the assay on KB-3-1 it was -7.57%; in the assay with NIH3T3 [1] it was -0.393%. Moreover, the Potency result with MCC-13, with MCC-26, in the assay with MKL-1, in the assay on MKL-2, in the assay on UISO and with WaGa was “inactive” throughout.
With `Cc1onc(-c2ccccc2)c1C(=O)N[C@@H]1C(=O)N2[C@@H](C(=O)O)C(C)(C)S[C@@H]12`, the max response is -3.26% in the assay on CRL-7250; -0.866% in the assay on HEK293; -5.57% with HaCat; 3.95% with KB-3-1; -2.28% in the assay with NIH3T3 [1]. The Potency result in the assay on MCC-13, in the assay on MCC-26, in the assay with MKL-1, in the assay with UISO and in the assay with WaGa was “inactive” throughout.
For the compound `CCC(C)CCCCC(=O)N[C@@H](CCN)C(=O)NC(C(=O)N[C@H](CCN)C(=O)N[C@@H]1CCNC(=O)C([C@@H](C)O)NC(=O)[C@@H](CCN)NC(=O)[C@@H](CCN)NC(=O)[C@@H](CC(C)C)NC(=O)[C@H](Cc2ccccc2)NC(=O)[C@H](CCN)NC1=O)[C@@H](C)O` (stereo partly drawn) ({Octanoyl(6-Me)}-[Dab][ξThr(3R)][dDab][dDab][Dab]F[dL][dDab][dDab][ξThr(3R)]; lactam 4-C), the outcome with CRL-7250, with HEK293, in the assay on NIH3T3 [1] and in the assay with NIH3T3 [2] was inactive. In addition, the max response is 0.455% in the assay with HaCat and 0.786% in the assay with KB-3-1. In addition, the Potency result in the assay on HEK293T, in the assay with MCC-13, in the assay with MKL-1, in the assay with MKL-2, in the assay on UISO and in the assay with WaGa was “inactive” throughout.
